# LEDGF integ inh: blocks HIV-1 LEDGF/p75-dependent DNA integration; AID 743269; TR-FRET IN-LEDGF/p75 DNA integration, Eu/Cy5; hit rate 0.64% among 370,000; inhibition, % at 3.7 µM;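 active = inhibition above the screen-wide mean plus 3 SD, cut at about 13% in these data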;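 note: signal is the Cy5 over europium emission ratio at 671 and 618 nm; 0% = plate median of compound wells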
# PRMT1 FP inh: inhibitors of human PRMT1; Q99873; recombinant PRMT1, activity-based probe fluorescence polarization; inhibition, % at 2.79 µM; hit rate 1.3% among 370,000; AID 652257;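 active = inhibition above about 21% made by adding two undisclosed values, limit read from the data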
# Target sequence (Q99873 whole entry, looked up): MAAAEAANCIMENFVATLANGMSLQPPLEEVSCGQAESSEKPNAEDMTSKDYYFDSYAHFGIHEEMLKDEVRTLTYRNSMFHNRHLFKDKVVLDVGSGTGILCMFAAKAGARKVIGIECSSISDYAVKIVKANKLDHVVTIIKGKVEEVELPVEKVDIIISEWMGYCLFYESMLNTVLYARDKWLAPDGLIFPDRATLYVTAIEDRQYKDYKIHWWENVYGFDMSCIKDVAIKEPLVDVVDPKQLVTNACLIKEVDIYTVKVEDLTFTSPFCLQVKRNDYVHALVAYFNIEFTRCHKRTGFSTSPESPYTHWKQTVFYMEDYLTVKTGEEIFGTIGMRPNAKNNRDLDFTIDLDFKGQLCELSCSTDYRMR
# rCAG RNA binder: molecules binding r(CAG) RNA repeats; r(CAG) RNA repeat, TO-PRO-1 dye displacement fluorescence; inhibition, % at 3 µM; hit rate 1.3% among 370,000;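 active = inhibition above the plate cutoff, the mean of all test compounds on that plate plus 3 SD, cut at about 35% in these data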;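 note: 0% = DMSO alone and 100% = 100 µM mitoxantrone as full dye displacement; higher means more dye released from RNA so lower well fluorescence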
# MBD2 DNA inh: MBD2-methylated oligo binding inhibition; TR-FRET, MBD2 binding to methylated oligonucleotide; inhibition, % at 4.4 µM; hit rate 0.31% among 370,000; AID 686964; in the data active = inhibition above about 13%
# ABHD5-PLIN5 inh: ABHD5-PLIN5 protein interaction inhibition; Split G. princeps luciferase complementation, luminescence, 4 h; inhibition, % at 4 µM; hit rate 0.78% among 360,000; Q00G26+Q8WTS1;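 active = inhibition above the mean inhibition across every tested compound plus 3 SD, cut at about 22% in these data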;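 note: 0% = DMSO only wells and the 100% control is not disclosed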
# UHRF1 binding: blocks human UHRF1 binding to methylated DNA; Q96T88; UHRF1 binding to methylated oligo, TR-FRET; inhibition, % at 4.4 µM; hit rate 0.75% among 370,000; AID 687016; in the data active = inhibition above about 21%;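 note: UHRF1 SRA domain binding a hemimethylated CpG hairpin DNA probe; 0% = median of test compound wells and 100% = reference inhibitor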
# ABHD5-PLIN5 conf: confirmation of human ABHD5-PLIN5 interaction inhibitors; shares compounds with ABHD5-PLIN5 inh; biochemical ABHD5-PLIN5 interaction, luminescence; inhibition, % at 4 µM; hit rate 67% among 2,200; AID 651612; in the data active = inhibition above about 23%;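 note: 0% = DMSO vehicle wells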
# HNF4 split-luc: counter-screen for ABHD5-PLIN5 inhibitors: HNF4 split-luciferase; shares compounds with ABHD5-PLIN5 inh; hit rate 77% among 2,200; inhibition, % at 4 µM; HNF4 dimerization, luminescence, biochemical;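 active = mean inhibition across replicate wells exceeding the computed hit threshold, cut at about 13% in these data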;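 note: light from luciferase halves that rejoin when HNF4 fusion proteins dimerize; 0% = DMSO only wells and the 100% control is not given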
# The depositor's hits bear a star; . = no result given. An excerpt weighted towards active compounds, which were near 4.1% of everything screened.
SMILES,LEDGF integ inh,PRMT1 FP inh,rCAG RNA binder,MBD2 DNA inh,ABHD5-PLIN5 inh,UHRF1 binding,ABHD5-PLIN5 conf,HNF4 split-luc
CCCCNC(=O)C[C@H]1C[C@@]2(C(=O)OC)C(=C[C@H](C(C)(C)C)O[C@@H]2C)N(CCc2ccc(OC)c(OC)c2)C1=O,-1,1,11,4,.,-2,.,.
COc1ccc(S(=O)(=O)N2CCOCC2)cc1NC(=O)CSc1nnnn1C1CC1,-3,1,4,3,6,3,.,.
CC1(C)COC(/C=C/c2cccc([N+](=O)[O-])c2)=N1,0,1,-5,4,29*,1,46*,49*
CN(C)CCOCCOc1ccc(Cl)cc1C(C)(C)C,3,-1,-7,3,23*,3,10,1
COc1ccccc1C=CC(=O)C=Cc1ccccc1OC,1,4,3,-7,32*,2,72*,45*
CC[C@@H]1C=C(C(=O)O)[C@H](c2ccc(Br)cc2)N1S(=O)(=O)c1ccc(C)cc1,3,4,27,1,-2,2,.,.
COc1ccc(OC)c(NC(=O)CS(=O)(=O)c2cn(CC(=O)N3CCOCC3)c3ccccc23)c1,0,0,4,-1,7,-4,.,.
Nc1ccccc1C=C1Cc2ccccc2C1=O,3,0,1,-2,11,-10,.,.
O=P(c1ccccc1)(c1ccccc1)c1cnc2ccccn12,-4,4,.,-3,.,0,.,.
Cc1ccc(C(=O)CC(C(=O)O)n2cnc([N+](=O)[O-])n2)cc1 (configuration not stated),0,16,0,-3,55*,2,29*,58*
CCC(C)CNC(=O)CN1C(=O)C2CCCCN2C(=O)c2ccccc21 (configuration not stated),1,1,-1,-3,.,0,.,.
COC(=O)C1=C(C)N(C)C(=NCc2ccc3c(c2)OCO3)NC1c1ccc(Cl)cc1 (configuration not stated),1,-2,12,2,.,4,.,.
COC(=O)c1ccc2c(=O)n(CCCCCC(=O)NC3CCCCC3)c(=O)[nH]c2c1,1,-2,1,-5,.,-1,.,.
CN1C(=O)/C(=C\C(=O)c2cccs2)c2ccccc21,-3,16,9,1,65*,0,67*,87*
C[C@H]1COc2cc(Br)ccc2S(=O)(=O)N1Cc1cn(Cc2ccc(Br)cc2)nn1,-3,1,4,3,.,-1,.,.
C=C1C(=O)[C@]23C[C@H]1CC[C@H]2[C@]1(C)[C@@H](O)CC[C@@](C)(C(=O)O)[C@H]1C[C@@H]3O,-1,4,2,-8,31*,0,33*,89*
CCOc1cc(NC(=S)NCC2CCCO2)c(OCC)cc1NC(=O)c1ccc(OC)cc1 (configuration not stated),-4,-2,0,-1,-1,0,.,.
Nc1[nH]c(C(=O)c2ccccc2)c(-c2ccc(F)cc2)c1C(=O)c1c[nH]c2ccccc12,-3,0,13,-4,.,0,.,.
Oc1c(C(c2ccccc2)N2CCCCC2)ccc2ccccc12 (configuration not stated),-1,10,15,0,38*,-1,96*,48*
CCOc1ccc(C(=O)N2CCCCCC2)cc1,2,0,-4,5,-2,3,.,.
COC(=O)CSc1nnc(C)c(=O)[nH]1,0,0,-1,-4,0,0,.,.
COc1ccc(N/N=C(\C#N)C(=N)N2CCCCC2)cc1,-2,4,0,3,6,-2,.,.
CCOC(=O)N1C/C(=C\c2ccccc2)C(=O)/C(=C/c2ccccc2)C1,-6,1,-1,0,69*,1,103*,108*
COc1ccc(-n2c(SCC(=O)Nc3ccc(Oc4ccccc4)cc3)nnc2-c2ccc(C)cc2)cc1,0,2,9,5,.,1,.,.
CC(C)c1ccc(NC(=O)c2csnn2)cc1,1,-4,-3,-1,24*,0,0,3
SMILES,LEDGF integ inh,PRMT1 FP inh,rCAG RNA binder,MBD2 DNA inh,ABHD5-PLIN5 inh,UHRF1 binding,ABHD5-PLIN5 conf,HNF4 split-luc
O=S(=O)(Cc1ccc(Cl)cc1)c1ccccc1-c1nnc(-c2ccc(Cl)cc2)o1,6,0,1,2,31*,1,-2,-3
Cc1ccc(NC(=O)[C@H]2CC(=O)O[C@@H]2c2ccccc2)cc1C,-7,4,0,7,.,4,.,.
CC1(C)c2ccccc2N2CC(=O)N[C@@]21/C=C/C=C/c1ccccc1,-6,3,-6,3,34*,2,5,9
C#CCCC(=O)Nc1sc2c(c1-c1nc3ccccc3s1)CCN(C(C)C)C2,-2,16,.,7,.,-24,.,.
CN(CCOC(=O)c1cc2ccccc2o1)C1CN(Cc2cn(Cc3ccc([N+](=O)[O-])cc3)nn2)S(=O)(=O)C1 (configuration not stated),1,-5,2,-3,.,0,.,.
Nc1nnc(CCS(=O)(=O)c2cc(Cl)ccc2Cl)s1,1,-3,3,2,3,-2,.,.
CCCCCNC(=O)C(c1ccncc1)n1c(=O)c(-c2ccco2)nc2ccccc21 (configuration not stated),-1,8,18,-5,58*,-2,35*,15*
CCC(CC)C(=O)Nc1cccc(C(=O)NCc2ccco2)c1,11,5,11,-5,25*,2,25*,31*
COc1ccc(/C=C2\CN(Cc3ccccc3)C/C(=C\c3ccc(OC)c(O)c3)C2=O)cc1O,0,-1,14,0,72*,-3,93*,86*
O=C(CSc1nnc(-c2cccnc2)n1Cc1ccco1)Nc1ccc(Cl)cc1,-4,1,5,7,.,0,.,.
O=C(/C(=C/c1ccc(Cl)cc1)c1nc2ccccc2[nH]1)c1ccccc1,1,-3,10,-6,28*,-4,100*,94*
N#CC1c2ccccc2C=CN1C(=O)N(c1ccccc1)c1ccccc1 (configuration not stated),-3,3,4,-7,36*,-1,32*,34*
O=C(NCCc1nnc2ccc(NCc3ccccc3Cl)nn12)c1ccccc1,-2,3,-7,4,52*,2,6,4
CC1=NNC(=O)/C1=C\c1cn(-c2ccccc2)nc1-c1ccccc1,6,11,19,-7,74*,-3,99*,101*
Cc1[nH]c(C)c(C(=O)/C=C/c2ccc([N+](=O)[O-])cc2)c1C,-1,2,5,-3,25*,-3,39*,44*
CCSc1nc2ccccc2n1CC(N)=O,2,-1,-2,-1,-3,4,.,.
COc1ccc(-c2nn(-c3ccccc3)cc2/C=N/NS(=O)(=O)c2ccccc2)cc1,-2,0,27,1,-5,-2,.,.

# From PubChem BioAssay
